# Measurements taken from ChEMBL document CHEMBL3988442, “University of Dundee, Small-Polar-MMV Screening Library” (2021).
# The campaign covered roughly 48,000 compounds. About 13,000 (27%) showed an effect of 50% or more. The list shows a part of the results.
# Tested on: Wolbachia pipientis
# Assay: Anti-Wolbachia Cell-Based Screen
# Type: functional
# Parameters: scale not given: in the data most compounds retested in dose-response had high values
# Details: 5 µM
row,Structure (SMILES),Percent Effect
1,C[C@H]1C[C@@H]2CCN(CC3CCOCC3)C[C@H]2O1,-3.08%
2,O=C(O)C(F)(F)F.O=S(=O)(C1CC1)N1CCOC2(CCCN(Cc3ccccn3)C2)C1 (stereo not drawn),85.16%
3,CC[C@H]1CN2CC[C@H]1C[C@@H]2CNC(=O)Nc1cccc(C(F)(F)F)c1,-2.454%
4,CN1CCN(c2ccc(CO)cc2F)CC1,13.78%
5,Cc1noc(CN2CC=C(c3cnn(C4CCS(=O)(=O)C4)c3)CC2)n1 (stereo not drawn),-14.25%
6,O=C(CCc1cscn1)N1CCC(C(=O)O)(c2ccccc2)CC1,-1.592%
7,C[C@@H]1C[C@H]2CN(Cc3nccs3)C[C@H]2O1.O=C(O)C(F)(F)F,-5.34%
8,O=C(O)C(F)(F)F.O=C1[C@H]2CN(Cc3ccco3)C[C@H]2CN1c1cncnc1,5.677%
9,C[C@H]1C[C@@H]2CCN(Cc3nccs3)C[C@H]2O1,-9.973%
10,CN(Cc1nc(C2CC2)no1)C(=O)CN1CC(c2ccccc2)CC1=O (stereo not drawn),-16.31%
11,O=C(O)C(F)(F)F.c1cnc(N2CCOCC3(CN(Cc4cc[nH]n4)CCO3)C2)nc1 (stereo not drawn),10.86%
12,O=S(=O)(NC[C@H]1C[C@@H]2CCN1C[C@@H]2CN1CCCC1)c1ccc(Cl)cc1,14.89%
13,CN(C)c1nccc(N(C)C2CCN(CC3CCOC3)CC2)n1 (stereo not drawn),-1.947%
14,COc1cccc2c(=O)n(C3CCCNC3)cnc12 (stereo not drawn),-0.6392%
15,CCC(=O)N1CCN(Cc2cnc(C)nc2)[C@H]2CS(=O)(=O)C[C@H]21,99.52%
16,CN1C(=O)C2(CCN(Cc3nccn3C)CC2)c2ccccc21.O=C(O)C(F)(F)F,-27.57%
17,CO[C@@H]1CN(Cc2scnc2C)[C@@H]2CCCO[C@@H]21.O=C(O)C(F)(F)F.O=C(O)C(F)(F)F,-11.47%
18,COCCN(C)C(C)Cc1ccccc1OC (stereo not drawn),-4.833%
19,Cc1ccc2nc(C)cc(C(=O)N[C@H]3COC[C@@H]3N3CCOCC3)c2c1,-2.538%
20,CC(C)N1CCOCC2(CN(Cc3ccccn3)CCO2)C1.O=C(O)C(F)(F)F.O=C(O)C(F)(F)F.O=C(O)C(F)(F)F (stereo not drawn),-11.42%
21,Cn1cc(CN2CC[C@H]3[C@H]2CC(=O)N3Cc2ccncc2)cn1,97.58%
22,COc1ccc(CNC(C)Cn2cccn2)cc1F (stereo not drawn),80.61%
23,CN1C[C@@H]2COC[C@]2(C(=O)NCc2cccs2)C1,-12.7%
24,Cc1nc(CN2CCO[C@H]3CN(C(=O)Cc4cccs4)C[C@H]32)cs1,2.702%
25,COCCN1CCC2(COCc3cnc(N(C)C)nc32)C1.O=C(O)C(F)(F)F (stereo not drawn),1.083%
26,CCOCCN1C[C@H](C(=O)Nc2cccnc2)[C@@H]2CCO[C@@H]2C1.O=C(O)C(F)(F)F.O=C(O)C(F)(F)F,4.673%
27,Cl.NC1(c2nc(C(F)(F)F)cc(=O)[nH]2)CCCCC1,-23.28%

row,Structure (SMILES),Percent Effect
1,Cc1cc(CN2C[C@@H]3COC[C@]3(CNC(=O)N3CCCC3)C2)no1.O=C(O)C(F)(F)F,-10.59%
2,CC(C)(O)c1cn(C[C@H]2C[C@@H]3CCN2C[C@@H]3C(=O)N2CCOCC2)nn1,-10.14%
3,O=C(C1CC=CC1)N1CCC2(CC1)OCCO2,105.5%
4,COCCN1CCO[C@H]2CN(C(=O)c3ccncc3F)C[C@H]21.O=C(O)C(F)(F)F,-13.21%
5,O=C(O)C(F)(F)F.O=C(O)C(F)(F)F.O=C1N(c2cncnc2)CCC12CCCN(Cc1ccccn1)C2 (stereo not drawn),-2.82%
6,Cc1ccc(C(=O)N2C[C@H]3CNC[C@H]3C2)cn1,11.13%
7,O=C(N[C@H]1COC[C@@H]1N1CCCC1)c1c[nH]nc1C1CCCCC1,3.503%
8,Cc1cc(N(C)C)nc(C2CCCNC2)n1.Cl (stereo not drawn),130.2%
9,Cc1cccc(CN2C(=O)C[C@H]3[C@@H]2CCN3Cc2nccs2)n1.O=C(O)C(F)(F)F.O=C(O)C(F)(F)F,101.6%
10,CCC1CNCc2cc3c(C)ccc(C)c3nc2O1 (stereo not drawn),108.6%
11,COCCN1CCN(Cc2cccnc2)[C@H]2CS(=O)(=O)C[C@H]21,6.429%
12,CC(C)CN1C[C@H]2C[C@H](C(=O)NCc3cccnc3)[C@@H](C1)O2,-10.23%
13,O=C(O)C(F)(F)F.O=C(O)C(F)(F)F.c1cnc(N2CCN3C[C@H](Oc4cncnc4)C[C@H]3C2)nc1,105.8%
14,N#CC1(c2ccccc2)CCN(C(=O)CN2C(=O)CCNC2=O)CC1,-11.36%
15,COCC1CN(c2ccc(C#N)c(Cl)c2)CCO1 (stereo not drawn),-25.31%
16,Cc1ccc([C@]2(O)CC[C@H]3CN(Cc4ccccc4F)C[C@H]32)nc1.O=C(O)CC(O)(CC(=O)O)C(=O)O,152.5%
17,CCCOc1ccc(C2SCC(=O)Nc3c2c(=O)[nH]n3C(C)C)cc1 (stereo not drawn),107.1%
18,Cn1ccnc1CN1CC[C@H]2CO[C@H](CNc3ncccn3)[C@H]2C1.O=C(O)C(F)(F)F.O=C(O)C(F)(F)F.O=C(O)C(F)(F)F,100.8%
19,Cc1cnc(N2CCc3c(cnc(C)c3C(=O)O)C2)nc1.O=C(O)C(F)(F)F,-4.301%
20,CNC(=O)CN1C(=O)CCC12CCCN(Cc1ccccn1)C2 (stereo not drawn),-6.812%
21,c1ccc(COC[C@H]2CC[C@H]3[C@H](CCN3Cc3ccco3)O2)nc1,102.6%
22,NCC1(c2cccc(C(F)(F)F)c2)CCC1,15.34%
23,Cn1cc(C2SCC(=O)Nc3c2cnn3C(C)(C)C)cn1 (stereo not drawn),109.1%
24,CC(C)C(=O)N1CCCC2(CCCN2Cc2cccnc2)C1 (stereo not drawn),-11.99%
25,COCCN1CCC2(COCc3cnc(-c4ccccc4)nc32)C1.O=C(O)C(F)(F)F (stereo not drawn),89.12%
26,Cc1noc([C@H]2C[C@H]3OCC[C@H]3N(Cc3ccncc3)C2)n1,9.305%
